# Data from PubChem BioAssay (NCATS).
# Results filed as inconclusive are left out. A number with no mark means an inactive call. Calls of active or inactive are those of the source. The call rests on the fitted dose curve; in most records, active means well fitted inhibition curve with a large enough effect; inconclusive means small, poorly fitted or top-dose-only effect; inactive means flat fitted curve, though single readings scatter.
# How the values were obtained:
# Assay in all cases: Cytotoxic Profiling of Annotated Libraries Using Quantitative High-Throughput Screening (AID 1296008); further: nearly all actives have a fitted effect of over 60% in size
# Settings in all cases: Five cell lines viability, CellTiter-Glo ATP luminescence, 48-72 h; max response: stronger effect = lower value
# CRL-7250 = system: CRL-7250
# Procedure, shortened: (§1)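 Compounds were pin-transferred onto cells and incubated 48 or 72 hr at 37 degree Celsius, 95% humidity. CellTiter-Glo was added, plates sat 10 min at room temperature, then ATP-coupled luminescence was imaged as the viability read-out.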
# HEK293 = system: HEK293
# Procedure, shortened: as §1
# HaCat = system: HaCat
# Procedure, shortened: as §1
# KB-3-1 = system: KB-3-1
# Procedure, shortened: as §1
# NIH3T3 = system: NIH3T3
# Procedure, shortened: as §1
# On the % scale 0 is the no-effect control and ±100 the full control effect; potency means the concentration at half of the fitted maximal effect.
compound,measurement,setting,value
CC1(C)CCCC2(C)C1CC=C1C(=O)OC(O)C12O (stereo not given),max response,CRL-7250,-7.54%
same,max response,HEK293,-21.2%
same,max response,HaCat,3.25%
same,max response,KB-3-1,3.77%
same,max response,NIH3T3,0.868%
CC1(O)CCCC2(C)C1CCC13CC(CO)C(CCC12)C3 (stereo not given),max response,CRL-7250,-2.17%
same,max response,HEK293,-21.4%
same,max response,HaCat,2.13%
same,outcome,KB-3-1,inactive
same,max response,NIH3T3,-0.27%
CC1OC(OC2C(OC3C(O[C@H]4CC[C@@]5(C)C(CC[C@]6(C)C5C(=O)C=C5C7CC(C)(C)CC(O)[C@]7(C)CC[C@]56C)C4(C)C)OC(C(=O)O)C(O)C3O)OCC(O)C2O)C(O)C(O)C1O (stereo not given in full),max response,CRL-7250,-0.894%
same,max response,HEK293,2.13%
same,max response,HaCat,-1.72%
same,max response,KB-3-1,-2.68%
same,max response,NIH3T3,-3.29%
C/C=C/C=C/C(O)=C1\C(O)=C(C)C(=O)[C@@]2(C)OC(=O)[C@@](C)(NC(=O)/C=C/C(=O)O)[C@@H]12,max response,CRL-7250,-29.7%
same,max response,HEK293,-6.48%
same,max response,HaCat,-17.6%
same,max response,KB-3-1,-1.41%
same,max response,NIH3T3,-1.65%
CC12CCC(C(OC3OC(COC4OCC(O)(CO)C4O)C(O)C(O)C3O)C1)C(C)(C)O2 (stereo not given),max response,CRL-7250,2.4%
same,max response,HEK293,-9.12%
same,max response,HaCat,-11.8%
same,max response,KB-3-1,1.72%
same,max response,NIH3T3,0.27%
CC(=O)OC1C(c2ccccc2)CCC(c2ccccc2)C1OC(C)=O (stereo not given),max response,CRL-7250,2.93%
same,max response,HEK293,-10.8%
same,max response,HaCat,3.27%
same,max response,KB-3-1,7.87%
same,max response,NIH3T3,0.126%
CC(=O)CCC1=C(C)C(O[C@@H]2O[C@H](CO)[C@@H](O)[C@H](O)[C@H]2O)C(O)CC1(C)C (stereo not given in full),max response,CRL-7250,-13.4%
same,max response,HEK293,0.019%
same,max response,HaCat,1.46%
same,max response,KB-3-1,1.06%
same,max response,NIH3T3,3.13%
C=CC(C)(C)C12C=C(OC)C(=O)N3C(C(C)C)C(=O)NC31N(OC)c1ccccc12 (stereo not given),max response,CRL-7250,1.83%
same,max response,HEK293,-5.71%
same,max response,HaCat,-0.498%
same,outcome,KB-3-1,inactive
same,max response,NIH3T3,-14.5%
C/C=C/C=C/C(=O)N1CC[C@]23c4ccccc4N[C@H]4N(C)c5cccc6c5[C@@]42CCN([C@H]6C2OC2(C)C)[C@H]13 (stereo not given in full),max response,CRL-7250,-2.8%
same,max response,HEK293,-2.78%
same,max response,HaCat,-7.02%
same,max response,KB-3-1,9.01%
same,max response,NIH3T3,3.9%
CC[C@H]1OC(=O)[C@](C)(F)C(=O)[C@H](C)[C@@H](O[C@@H]2O[C@H](C)C[C@H](N(C)C)[C@H]2O)[C@](C)(OC)C[C@@H](C)C(=O)[C@@H](C)[C@H]2N(CCCCn3cc(-c4cccc(N)c4)nn3)C(=O)O[C@]12C,max response,CRL-7250,-0.28%
same,Potency,HEK293,1.46 µM (active)
same,max response,HaCat,-5.51%
same,max response,KB-3-1,-12.6%
same,max response,NIH3T3,1.26%
C=C(C)[C@@H]1CC[C@]2(C)CC[C@]3(C)[C@H](CC[C@@H]4[C@@]5(C)CC[C@@H](O)C(C)(C)[C@@H]5CC[C@]43C)[C@@H]12,max response,CRL-7250,-1.57%
same,max response,HEK293,-21%
same,max response,HaCat,0.908%
same,max response,KB-3-1,-4.19%
same,max response,NIH3T3,1.04%
CC1CC[C@]2(C(=O)O)CC[C@]3(C(=O)O)C(=CCC4[C@@]5(C)CC[C@H](OC6OC(C)C(O)C(OC7OC(CO)C(O)C(O)C7O)C6O)C(C)(C)C5CC[C@]43C)C2C1C (stereo not given in full),max response,CRL-7250,-0.92%
same,max response,HEK293,-0.0822%
same,max response,HaCat,-2.82%
same,outcome,KB-3-1,inactive
same,max response,NIH3T3,2.41%
COc1cc([C@H]2c3cc(O)c(OC)cc3C[C@@H](CO[C@@H]3O[C@H](CO)[C@@H](O)[C@H](O)[C@H]3O)[C@@H]2CO)ccc1O,max response,CRL-7250,-6.95%
same,max response,HEK293,-2.47%
same,max response,HaCat,-4.19%
same,outcome,KB-3-1,inactive
same,max response,NIH3T3,-0.225%
CC(C)CC(=O)O[C@@H]1OC=C(CO[C@@H]2O[C@H](CO)[C@@H](O)[C@H](O)[C@H]2O)[C@H]2[C@@H]3O[C@H]3[C@@](O)(CO)[C@@H]12,max response,CRL-7250,-0.109%
same,max response,HEK293,-8.14%
same,max response,HaCat,1.46%
same,max response,KB-3-1,6.77%
same,max response,NIH3T3,2.35%
C[C@@H]1CCC2C(C)(C)[C@H](O)CC[C@]2(C)[C@@]12Cc1c(O)cc3c(c1O2)CNC3=O (stereo not given in full),max response,CRL-7250,-75.1%
same,max response,HEK293,-94.6%
same,max response,HaCat,-68.6%
same,max response,KB-3-1,9.73%
same,max response,NIH3T3,-63%
CC(=O)c1cc2c(cc1O)OC(C)(C)C=C2,outcome,CRL-7250,inactive
same,max response,HEK293,0.43%
same,max response,HaCat,-16.3%
same,outcome,KB-3-1,inactive
same,max response,NIH3T3,-4.07%
CC(Nc1ncnc2nc[nH]c12)c1cc2cccc(Cl)c2c(=O)n1-c1ccccc1 (stereo not given),max response,CRL-7250,-7.8%
same,Potency,HEK293,18.4 µM (active)
same,Potency,HaCat,20.6 µM (active)
same,max response,KB-3-1,-11.3%
same,Potency,NIH3T3,13 µM (active)
C[C@@H]1CC[C@@]2(OC1)O[C@H]1C[C@H]3[C@@H]4CC=C5C[C@@H](O)CC[C@]5(C)[C@H]4CC[C@]3(C)[C@H]1[C@@H]2C,max response,CRL-7250,3.2%
same,max response,HEK293,-1.54%
same,max response,HaCat,4.49%
same,max response,KB-3-1,-3.17%
same,max response,NIH3T3,-1.68%
C=C1C(OC(C)=O)CCC2(C)CC3(OC)OC(=O)C(C)=C3CC12 (stereo not given),max response,CRL-7250,-3.85%
same,max response,HEK293,-22.9%
same,max response,HaCat,-0.749%
same,max response,KB-3-1,7.17%
same,max response,NIH3T3,0.22%
COc1cc(N2CCC(N3CCN(C)CC3)CC2)ccc1Nc1ncc(Cl)c(-c2c[nH]c3ccccc23)n1,Potency,CRL-7250,10.3 µM (active)
same,Potency,HEK293,2.91 µM (active)
same,Potency,HaCat,3.66 µM (active)
same,Potency,KB-3-1,4.61 µM (active)
same,Potency,NIH3T3,1.46 µM (active)
C=C1CC[C@H]2[C@@](C)(CCC(O)[C@@]2(C)CO)[C@@H]1CCC1=CCOC1=O (stereo not given in full),max response,CRL-7250,0.497%
same,max response,HEK293,3.62%
same,max response,HaCat,-3.43%
same,max response,KB-3-1,-26.3%
same,max response,NIH3T3,-1.37%
Cn1ncnc1COc1nn2c(-c3cc(F)ccc3F)nnc2cc1C(C)(C)C,max response,CRL-7250,-15.8%
same,max response,HEK293,0.514%
same,max response,HaCat,-21.7%
same,max response,KB-3-1,8.68%
same,max response,NIH3T3,-2.09%
CC(=O)O[C@@H](CO[C@@H]1O[C@H](CO)[C@H](O)[C@H](O)[C@H]1O)[C@]1(C)C=C2CC[C@@H]3C(C)(C)[C@@H](O)CC[C@@]3(C)[C@@H]2CC1,max response,CRL-7250,-3.06%
same,max response,HEK293,-1.31%
same,max response,HaCat,2.2%
same,max response,KB-3-1,2.92%
same,max response,NIH3T3,4.41%
C=C[C@H]1CN2CC[C@H]1C[C@@H]2C(O)c1ccnc2ccc(OC)cc12 (stereo not given in full),outcome,CRL-7250,inactive
same,max response,HEK293,-7.03%
same,max response,HaCat,2.46%
same,max response,KB-3-1,4.51%
same,max response,NIH3T3,3.58%
COC(=O)c1ccc(OC(CO)C(O)c2ccc(O)c(OC)c2)c(OC)c1 (stereo not given),max response,CRL-7250,0.832%
same,max response,HEK293,1.51%
same,max response,HaCat,1.74%
same,max response,KB-3-1,-5.47%
same,max response,NIH3T3,-1.03%
Cc1ccc(Cc2c(C)nc3nc(SCC(=O)NCCN4CCNCC4)nn3c2C)cc1,outcome,CRL-7250,inactive
same,max response,HEK293,2.24%
same,max response,HaCat,-12.4%
same,outcome,KB-3-1,inactive
same,max response,NIH3T3,-3.32%
CC(=O)N1CCN(Cc2ccc([C@H](C)Nc3nccc(N4C(=O)OC[C@@H]4C(C)C)n3)cc2)CC1,Potency,CRL-7250,0.92 µM (active)
same,max response,HEK293,-108%
same,max response,HaCat,-0.103%
same,max response,KB-3-1,2.58%
same,max response,NIH3T3,-9.86%
C[C@@H]([C@@H](O)c1ccc(O)cc1)N1CCC(O)(c2ccccc2)CC1,max response,CRL-7250,0.694%
same,max response,HEK293,-2%
same,max response,HaCat,-0.788%
same,max response,KB-3-1,-1.25%
same,max response,NIH3T3,1.49%
CC(C(O)/C=C/C(C)(C)O)C1CCC2(C)C3C(=O)C=C4C(CCC(O)C4(C)C)C3(C)CCC12C (stereo not given),max response,CRL-7250,-0.192%
same,max response,HEK293,-3.03%
same,max response,HaCat,-4.33%
same,outcome,KB-3-1,inactive
same,max response,NIH3T3,4.41%
CCOC(=O)Nc1cc(-c2ccc(C)c(NS(C)(=O)=O)c2)nn2c(C)nnc12,Potency,CRL-7250,7.31 µM (active)
same,Potency,HEK293,4.11 µM (active)
same,Potency,HaCat,0.651 µM (active)
same,Potency,KB-3-1,10.3 µM (active)
same,Potency,NIH3T3,9.2 µM (active)
COc1cc(NC(=O)Nc2cccc(CNC(=O)O[C@H]3CCOC3)c2)ccc1-c1cnco1,Potency,CRL-7250,8.2 µM (active)
same,Potency,HEK293,2.31 µM (active)
same,max response,HaCat,-5.46%
same,Potency,KB-3-1,4.11 µM (active)
same,Potency,NIH3T3,3.66 µM (active)
C/C(=C\CCC1(C)C2CCC(C2)C1(C)O)C(=O)O (stereo not given),outcome,CRL-7250,inactive
same,max response,HEK293,-6.56%
same,max response,HaCat,0.481%
same,outcome,KB-3-1,inactive
same,max response,NIH3T3,3.29%
O=C1Nc2ccccc2C(O)(c2ccccc2)C1O (stereo not given),max response,CRL-7250,0.0908%
same,max response,HEK293,-7.58%
same,max response,HaCat,-18.6%
same,max response,KB-3-1,2.02%
same,max response,NIH3T3,-2.57%
CC(=O)c1ccc2c(c1)C(O)C(C(C)(C)O)O2 (stereo not given),max response,CRL-7250,-0.999%
same,max response,HEK293,-3.07%
same,max response,HaCat,1.04%
same,outcome,KB-3-1,inactive
same,max response,NIH3T3,-18%
CC1(c2nc3c(C(N)=O)cccc3[nH]2)CCCN1 (stereo not given),max response,CRL-7250,-7.72%
same,max response,HEK293,-22.9%
same,max response,HaCat,-9.07%
same,outcome,KB-3-1,inactive
same,max response,NIH3T3,-5.13%
CC1(C)CCCC2(C)C=C(C(=O)O)C(O)CC12 (stereo not given),outcome,CRL-7250,inactive
same,max response,HEK293,-6.67%
same,max response,HaCat,-0.18%
same,max response,KB-3-1,1.72%
same,max response,NIH3T3,1.16%
C=C1CCC2C(C)(C)C(O)CCC2(C)C1CCC(C)CCOC(C)=O (stereo not given),outcome,CRL-7250,inactive
same,max response,HEK293,-19.2%
same,max response,HaCat,-5.36%
same,max response,KB-3-1,3.19%
same,max response,NIH3T3,-9.96%
C[C@@H]1CC[C@]2(C(=O)O[C@@H]3O[C@H](CO)[C@@H](O)[C@H](O)[C@H]3O)CC[C@]3(C)C(=CCC4[C@@]5(C)C[C@@H](O)[C@H](O)[C@@](C)(C(=O)O[C@H]6[C@H](O)C[C@@]7(C)C(CC[C@]8(C)C7CC=C7[C@H]9[C@](C(=O)O[C@@H]%10O[C@H](CO)[C@@H](O)[C@H](O)[C@H]%10O)(CC[C@@H](C)[C@@]9(C)O)CC[C@]78C)[C@@]6(CO)C(=O)O)C5CC[C@]43C)[C@@H]2[C@]1(C)O (stereo not given in full),outcome,CRL-7250,inactive
same,max response,HEK293,-9.28%
same,max response,HaCat,-16.1%
same,outcome,KB-3-1,inactive
same,max response,NIH3T3,4.48%
